Drawing on publication PMC5892938, “SARNAclust: Semi-automatic detection of RNA protein binding motifs from immunoprecipitation data”, this text covers binding signal for 37 sequences.

Over roughly 11,000 sequences, “log2 fold change” has its median near 0.00022; the highest 2% begin near 0.34. The list shows a part of the results.

This experiment concerns the target GST-SBP-SLBP (stem-loop binding protein) (Homo sapiens, UniProt Q14493 1-270). In words: targeted RNA Bind-n-Seq; RBNS binding buffer: 25 mM Tris pH 7.5, 150 mM KCl, 3 mM MgCl2, 0.1% Tween, 0.5 mg/mL BSA, 1 mM DTT; 27 nM protein, 750 pM RNA pool; temperature not stated; high values mean tight binding. To be noted: protein: recombinant; tags: N-terminal GST and SBP (pGEX6P1-SBP); structured_RNA. In short, it runs like this: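 The protein, carrying a GST-SBP tag, was produced in Rosetta(DE3) pLysS E. coli, purified on glutathione, and mixed at 27 nM with 750 pM of a designed RNA oligo pool made by T7 transcription in RBNS binding buffer. RNA that bound was reverse transcribed using a barcoded primer of 10 nucleotides, amplified by PCR and sequenced on a MiSeq with 200-cycle paired-end reads. FLASH joined the reads, HISAT2 aligned them, and they were collapsed by barcode before the binding signal was taken as the DEseq binary-logarithm fold change of read counts for each sequence.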
In the case of “GGUCACGUCUCAAUCAACUCUAUCCCAGGAGUUUCCUCCUGCAUACUCAACAGCUCGCAGUCAAG”, the binding signal was 0.312 ± 0.201 log2 fold change.

“GGUCACGUCUCAAUCAACUCAAUCCCAGGAGUUUUCUCCUGUAAAGUCAACAGCUCGCAGUCAAG”: the binding signal was found to be 0.317 ± 0.231 log2 fold change.

“GGUCACGUCUCAAUCAACUCAGUCUCAGGAGUUUACUCCUGCUUAUUCAACAGCUCGCAGUCAAG”: the binding signal came out at 0.314 ± 0.242 log2 fold change.

“GGUCACGUCUCAAUCAACUCAUCUUCAGGAGUUUACUCCUGCUUAGUCAACAGCUCGCAGUCAAG”: the binding signal is 0.342 ± 0.198 log2 fold change.

In the case of “GGUCACGUCUCAAUCAACUCAUCCUCAGGAGUUUACUCCUGCUUACUCAACAGCUCGCAGUCAAG”, the binding signal is 0.315 ± 0.216 log2 fold change.

As to “GGUCACGUCUCAAUCAACUCAAUCUCCAGGGAAACCCCUGGUAAACUCAACAGCUCGCAGUCAAG”, the binding signal was 0.353 ± 0.274 log2 fold change.

Take “GGUCACGUCUCAAUCAACUCUUCGUCCAGGGAAACCCCUGGUUUUCUCAACAGCUCGCAGUCAAG”: the binding signal was 0.36 ± 0.292 log2 fold change.

For “GGUCACGUCUCAAUCAACUCUUCCUCCAGGGAAACCCCUGGUUAACUCAACAGCUCGCAGUCAAG”, the binding signal amounted to 0.443 ± 0.293 log2 fold change.

Turning to “GGUCACGUCUCAAUCAACUCUUCCUCCAGGGAAAACCCUGGUAAACUCAACAGCUCGCAGUCAAG”, the binding signal came to 0.339 ± 0.267 log2 fold change.

In the case of “GGUCACGUCUCAAUCAACUCUUCGCCCAGGGAAACCCCUGGUAAUCUCAACAGCUCGCAGUCAAG”, the binding signal worked out at 0.384 ± 0.343 log2 fold change.

For the sequence “GGUCACGUCUCAAUCAACUCUUCGUCCAGGGAAAACCCUGGUUUUCUCAACAGCUCGCAGUCAAG”, the binding signal turned out to be 0.335 ± 0.277 log2 fold change.

As for “GGUCACGUCUCAAUCAACUCUACUUCCAGGGAAAACCCUGGCAAACUCAACAGCUCGCAGUCAAG”, the binding signal stood at 0.31 ± 0.258 log2 fold change.

In the case of “GGUCACGUCUCAAUCAACUCAGUCUCCAGGGAAACCCCUGGUUUAUUCAACAGCUCGCAGUCAAG”, the binding signal is 0.458 ± 0.335 log2 fold change.

Consider “GGUCACGUCUCAAUCAACUCUUCUUCCAGGGAAACCCCUGGUAAUCUCAACAGCUCGCAGUCAAG”, for which the binding signal was determined as 0.352 ± 0.266 log2 fold change.

In the case of “GGUCACGUCUCAAUCAACUCAGUUUCCAGGGAAAUCCCUGGUUUAUUCAACAGCUCGCAGUCAAG”, the binding signal came to 0.33 ± 0.289 log2 fold change.

With “GGUCACGUCUCAAUCAACUCUUCUUCCAGGGAAAACCCUGGCAAACUCAACAGCUCGCAGUCAAG”, the binding signal was found to be 0.378 ± 0.272 log2 fold change.

For the sequence “GGUCACGUCUCAAUCAACUCAGUCCCCAGGGAAAACCCUGGUUUUUUCAACAGCUCGCAGUCAAG”, the binding signal amounted to 0.518 ± 0.357 log2 fold change.

Turning to “GGUCACGUCUCAAUCAACUCAGUCCCCAGGGAAACCCCUGGUAUUUUCAACAGCUCGCAGUCAAG”, the binding signal came to 0.335 ± 0.368 log2 fold change.

In the case of “GGUCACGUCUCAAUCAACUCUCAGGAGGGGGGGAAAACCCCUUUACCCUCAUCGUCAACAGCUCGCAGUCAAG”, the binding signal came out at 0.309 ± 0.421 log2 fold change.

Take “GGUCACGUCUCAAUCAACUCUAAGGAGGGGGGGAAAACCCCUUUACCCUCACACUCAACAGCUCGCAGUCAAG”: the binding signal came out at 0.396 ± 0.454 log2 fold change.

For the sequence “GGUCACGUCUCAAUCAACUCUAAGGAGGGGGGGAAAACCCCUUUACCCUCAUCAUCAACAGCUCGCAGUCAAG”, the binding signal turned out to be 0.486 ± 0.425 log2 fold change.

On to “GGUCACGUCUCAAUCAACUCUCCAGAGGGGGGGAAAACCCCUUUACCCUCAACAUCAACAGCUCGCAGUCAAG”, for which the binding signal turned out to be 0.304 ± 0.431 log2 fold change.

“GGUCACGUCUCAAUCAACUCAACUGAGGGGGGGAAAACCCCUUUACCCUCCACAUCAACAGCUCGCAGUCAAG”: the binding signal turned out to be 0.388 ± 0.423 log2 fold change.

Take “GGUCACGUCUCAAUCAACUCAACUGAGGGGGGGAAAACCCCUUUACCCUCCAAAUCAACAGCUCGCAGUCAAG”: the binding signal was determined as 0.448 ± 0.446 log2 fold change.

Turning to “GGUCACGUCUCAAUCAACUCCCAAGAGGGGGGGAAAACCCCUUUACCCUCGUAAUCAACAGCUCGCAGUCAAG”, the binding signal was determined as 0.444 ± 0.442 log2 fold change.

As for “GGUCACGUCUCAAUCAACUCCCAAGAGGGGGGGAAAACCCCUUUACCCUCACUCUCAACAGCUCGCAGUCAAG”, the binding signal was determined as 0.558 ± 0.444 log2 fold change.

As for “GGUCACGUCUCAAUCAACUCAAUAGAGGGGGGGAAAACCCCUUUACCCUCCCAAUCAACAGCUCGCAGUCAAG”, the binding signal was 0.325 ± 0.459 log2 fold change.

Turning to “GGUCACGUCUCAAUCAACUCUUACGAGGGGGGGAAAACCCCUUUGCCCUCAACAUCAACAGCUCGCAGUCAAG”, the binding signal amounted to 0.326 ± 0.377 log2 fold change.

Turning to “GGUCACGUCUCAAUCAACUCUCACGAGGGGGGGAAAACCCCUUUACCCUCAAAUUCAACAGCUCGCAGUCAAG”, the binding signal was found to be 0.315 ± 0.408 log2 fold change.

As for “GGUCACGUCUCAAUCAACUCUUACGAGGGGGGGAAAACCCCUUUGCCCUCAAAUUCAACAGCUCGCAGUCAAG”, the binding signal was found to be 0.347 ± 0.395 log2 fold change.

With “GGUCACGUCUCAAUCAACUCUUACGAGGGGGGGAAAACCCCUUUACCCUCAAAUUCAACAGCUCGCAGUCAAG”, the binding signal was found to be 0.37 ± 0.399 log2 fold change.

Turning to “GGUCACGUCUCAAUCAACUCUUCAGAGGGGGGGAAAACCCCUUUACCCUCCGUUUCAACAGCUCGCAGUCAAG”, the binding signal was determined as 0.44 ± 0.434 log2 fold change.

Take “GGUCACGUCUCAAUCAACUCUUCAGAGGGGGGGAAAACCCCUUUACCCUCCUAAUCAACAGCUCGCAGUCAAG”: the binding signal stood at 0.368 ± 0.433 log2 fold change.

In the case of “GGUCACGUCUCAAUCAACUCGUUUUCAGGAGUUUACUCCUGCUUAUUCAACAGCUCGCAGUCAAG”, the binding signal stood at 0.329 ± 0.222 log2 fold change.

Regarding “GGUCACGUCUCAAUCAACUCACAAGAGGGGGGGAAAACCCCUUUGCCCUCGAUAUCAACAGCUCGCAGUCAAG”, the binding signal stood at 0.468 ± 0.396 log2 fold change.

For the sequence “GGUCACGUCUCAAUCAACUCACAAGAGGGGGGGAAAACCCCUUUGCCCUCCGUAUCAACAGCUCGCAGUCAAG”, the binding signal is 0.416 ± 0.404 log2 fold change.

On to “GGUCACGUCUCAAUCAACUCAAAAGAGGGGGGGAAAACCCCUUUGCCCUCGAUAUCAACAGCUCGCAGUCAAG”, for which the binding signal was determined as 0.336 ± 0.363 log2 fold change.
